Holding throughout (assay): NCI-60 one-dose screen, 48 h (100 = growth as untreated, 0 = no growth, -100 = all killed)
Holding throughout (conditions): 10 µM unless noted

The test system of assay [1] is HCT-15 colon.
Assay [2] relates to HT29 colon.
Assay [3] has as its system SNB-19 CNS.
For assay [4], the system named is U251 CNS.
Assay [5] deals with PC-3 prostate.
The test system of assay [6] is SK-MEL-5 melanoma.
In assay [7] the test system is UACC-62 melanoma.
Assay [8] relates to LOX IMVI melanoma.
Assay [9] relates to SK-MEL-28 melanoma.
Assay [10] concerns SK-MEL-2 melanoma.
The subject of assay [11] is EKVX NSCLC.
Assay [12] relates to SN12C renal.
Assay [13] concerns UO-31 renal.
Assay [14] has as its system TK-10 renal.
For assay [15], the system named is ACHN renal.
Assay [16] concerns CAKI-1 renal.
The test system of assay [17] is A498 renal.
In assay [18] the test system is CCRF-CEM leukemia.
In assay [19] the test system is MOLT-4 leukemia.
Assay [20] concerns SNB-75 CNS.

15 compounds from PubChem BioAssay (NCI) can be followed below.

The panel holds about 83,000 compounds, 20% with a hit somewhere; the sample as a whole holds those more often.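 Plates (96-well) were seeded with cells, treated with compound at one concentration, and incubated for 48 hours before percent growth was determined.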 A number with no mark means an inactive call. The source made the active and inactive calls. Rule for the calls: active = growth percent below 10; inactive = the rest.

With `COc1ccc(C2C3=C(COC3=O)N(CCO)c3cc4c(cc32)OCCO4)cc1OC` (configuration not stated), the growth is 31.3% in [1]; 4.76% (active) in assay [2]; 37.4% in assay [3]; 26.4% in assay [4]; 23.8% in assay [5]; 21% in assay [6]. Moreover, the growth in assay [7] was 18.1%; in [8] it was 42.1%; in assay [9], 48.7%; in [10] it was 55.3%; in [11], 56.5%; in assay [12], 42%. Besides, the growth in assay [13] was 66.2%; in assay [14] it was 65.1%; in [15], 42.2%; in assay [16], 49.5%; in assay [17], -5.71% (active); in assay [18] it was 21.1%. In [19], the growth is 55.3%.
As for `CSCCC(NC(=O)c1ccccc1)C(=O)N/N=C1\S/C(=C/c2ccc(Cl)cc2)C(=O)N1C` (configuration not stated), the growth in assay [1] was 96.4%; in [2], 91.4%; in assay [3], 68.1%; in assay [4], 64.2%; in [5], 84.9%; in [6] it was 82.9%. The growth in assay [7] was 91.1%; in assay [8], 89.3%; in assay [9] it was 85.9%; in assay [10], 97.4%; in assay [11], 92.7%; in [12] it was 97.3%. Besides, the growth was 90.6% in assay [13]; 105% in assay [14]; 76.5% in assay [15]; 117% in assay [16]; 103% in assay [17]; 4.24% (active) in assay [18]. In addition, the growth in [19] is 66.8%.
For `O=C(CN1CCN(c2cc3c(cc2F)c(=O)c(C(=O)O)cn3C2CC2)CC1)N/N=C/c1ccncc1`, the growth in assay [1] is 97.5%; in assay [2] it was 97.8%; in assay [3], 92.8%; in assay [4] it was 98.8%; in assay [5] it was 91.7%; in [6] it was 96.9%. The growth was 95.7% in assay [7]; 99.8% in assay [8]; 106% in assay [9]; 105% in [10]; 98.3% in [11]; 106% in assay [12]. The growth in [13] is 90.6%; in [14], 91.6%; in [15], 99.6%; in [16] it was 93.8%; in assay [17], 96.4%; in assay [18], 94%. The growth in assay [19] was 101%.
Regarding `COc1cc(C#Cc2ccc(=O)oc2C#Cc2ccccc2)cc(OC)c1OC`, the growth is 61.4% in assay [1]; 43.4% in [2]; 92.9% in assay [3]; 83.8% in [4]; 86.2% in [5]; 56.7% in [6]. The growth in [7] is 80.3%; in assay [8], -61% (active); in assay [9], 23.1%; in [10], 104%; in assay [11], 115%; in [12], 16%. Moreover, the growth in [13] was 76.6%; in assay [14], 134%; in assay [15], 89.3%; in [16], 96.3%; in [17], 119%; in [18], 3.76% (active). In addition, the growth in assay [19] was 33.4%.
As to `N#Cc1c(-c2cccc([N+](=O)[O-])c2)cc(-c2ccc(Nc3nc(Nc4ccc(F)cc4)nc(Nc4ccc(F)cc4)n3)cc2)nc1N`, the growth in assay [1] is 103%; in assay [2], 113%; in assay [3], 104%; in assay [4] it was 110%; in assay [5], 92%; in assay [6], 84.4%. The growth was 110% in assay [7]; 97.9% in assay [8]; 114% in [9]; 68.1% in assay [10]; 137% in assay [11]; 137% in [12]. The growth is 83.7% in assay [13]; 128% in assay [14]; 108% in assay [15]; 113% in assay [16]; 115% in [17]; 78% in assay [18]. Moreover, in assay [19], the growth is 84.6%.
As to `CC(C)(C)c1cc(C=Nc2cccc(C(F)(F)F)c2)c(O)c(C(C)(C)C)c1`, the growth in assay [1] is 83.7%; in [2], 81%; in [3] it was 93.9%; in assay [4], 77.6%; in assay [5], 80.2%; in [6], 99.9%. The growth in assay [7] was 101%; in [8], 101%; in assay [9], 107%; in [10], 102%; in assay [11], 107%; in assay [12] it was 98.8%. Also, the growth in [13] was 80.7%; in [14] it was 84.8%; in assay [15], 111%; in assay [16] it was 90.4%; in assay [17] it was 108%; in [18], 62.5%. Also, the growth in [19] was 85.3%.
For `CC(C)(C)C(=O)/C=C/c1ccc([N+](=O)[O-])cc1`, the growth was 42.1% in [1]; 50.2% in assay [2]; 66.9% in [3]; 58% in assay [4]; 55.3% in assay [5]; 81.7% in assay [6]. The growth is 74.4% in assay [7]; 36.9% in assay [8]; 92.1% in assay [9]; 89.2% in assay [10]; 89.3% in [11]; 92.1% in assay [12]. In addition, the growth is 76.5% in assay [13]; 91.4% in assay [14]; 57.3% in assay [15]; 96.1% in [16]; 91% in [17]; 44.3% in [18]. Also, the growth in assay [19] was 75.4%.
Consider `CCNC(=O)Oc1ccc(/C(=C(/C)Cc2ccc(OC)cc2)c2ccc(OCCN3CCCC3)cc2)cc1`, for which the growth was 45.9% in assay [1]; 7.46% (active) in assay [2]; 80.4% in [3]; 54.3% in [4]; 66.4% in assay [5]; 69.1% in assay [7]. For the same compound, the growth in assay [8] was 60.8%; in assay [9], 66.1%; in [10], 110%; in assay [11] it was 76.2%; in [12] it was 75.6%; in [13], 57.8%. The growth in assay [14] is 88.1%; in [15], 92.4%; in assay [16] it was 82.3%; in assay [17], 91.9%; in assay [18], 45.8%; in assay [19] it was 31.6%.
Turning to `Cn1ccnc1C(=O)/C=C/c1ccc(C(=O)Nc2ccc(F)cc2)cc1`, the growth in assay [1] is 0.589% (active); in [2], 9.78% (active); in assay [20], 33%; in assay [3] it was 24.4%; in assay [6] it was 8.1% (active); in assay [7], 35.6%. Besides, the growth in assay [8] is -59.7% (active); in assay [9], 60.9%; in assay [10], 74.6%; in assay [11] it was 26.6%; in [12] it was 14.3%; in assay [13], -14.2% (active). The growth in assay [14] was 13.1%; in assay [15] it was -49.9% (active); in assay [16], 28.9%; in [17], -9.36% (active); in assay [18] it was 2.27% (active); in [19], 7.92% (active).
Turning to `C#Cc1cccc(Oc2ccc(NC(=O)CCl)cc2)c1`, the growth was -29.8% [8.25 µM] (active) in [1]; 34.5% [8.25 µM] in assay [2]; 54.2% [8.25 µM] in assay [3]; 32.9% [8.25 µM] in [4]; 61.7% [8.25 µM] in [5]; 6.75% [8.25 µM] (active) in [6]. The growth is 26% [8.25 µM] in assay [7]; -27.1% [8.25 µM] (active) in [8]; 91.8% [8.25 µM] in [9]; 61.8% [8.25 µM] in assay [10]; 82.3% [8.25 µM] in assay [11]; 37.6% [8.25 µM] in assay [12]. In addition, the growth in assay [13] is 52.8% [8.25 µM]; in [14], 93% [8.25 µM]; in [15] it was 70.1% [8.25 µM]; in assay [16], 36.9% [8.25 µM]; in assay [18] it was 2.35% [8.25 µM] (active); in assay [19] it was 0.835% [8.25 µM] (active).
On to `Cc1cc(F)ccc1S(=O)(=O)Nc1cc(-c2c(O)ccc3ccccc23)c(O)c2ccccc12`, for which the growth is 10.7% in assay [1]; 52.8% in assay [2]; 46.2% in assay [20]; 37.4% in [3]; 15.5% in assay [5]; 2.8% (active) in [7]. The growth in assay [8] is 16%; in assay [9], 29.4%; in assay [10], 5.32% (active); in assay [11], 19%; in [12] it was 46.6%; in assay [13], 20.3%. The growth in [14] was 72.7%; in assay [15], -7.97% (active); in assay [16], 51.5%; in assay [17] it was 57.7%; in assay [18], 21.9%; in assay [19], 17.6%.
Regarding `COc1cccc(NC(=O)c2cccc(C3CCc4c(cc(OC)c(OC)c4OC)O3)c2)c1` (configuration not stated), the growth is 63.2% in assay [1]; 71.9% in assay [2]; 74.1% in assay [3]; 75.5% in assay [4]; 28.9% in assay [5]; 36.4% in [6]. In addition, the growth was 40.6% in assay [7]; 59.9% in assay [8]; 81.5% in assay [9]; 65.5% in [10]; 69.1% in assay [11]; 55.2% in assay [12]. Also, the growth is 34.5% in assay [13]; 74.5% in assay [14]; 66.8% in assay [15]; 80.3% in assay [16]; 22.1% in assay [18]; 7.7% (active) in [19].
For the compound `COc1cc2cc(Oc3ccc(NC(=O)Nc4ccccc4)cc3)c(C)nc2cc1OCCN1CCCCC1`, the growth in [1] was 14.3%; in [2], 17%; in assay [20] it was 74.9%; in assay [3], 91.6%; in assay [6], 84.7%; in [7], 95.4%. Further, the growth in [8] is 78.7%; in [9], 91.6%; in [10], 100%; in [11], 99.8%; in assay [12] it was 89.9%; in assay [13], 64.3%. The growth in assay [14] is 108%; in assay [15], 84.4%; in assay [16] it was 96.1%; in [17], 55.4%; in assay [18] it was -20.9% (active); in assay [19] it was -22.2% (active).
Consider `Cc1ccc(C(=O)c2ccc(CC(=O)N/N=C/c3ccc(O)cc3O)n2C)cc1`, for which the growth in assay [1] was 16.8%; in [2], 64%; in assay [3] it was 49.4%; in assay [4] it was 37.6%; in [6], 39.3%; in assay [7], 29.8%. For the same compound, the growth is 18.8% in assay [8]; 46.4% in assay [9]; 59.5% in [10]; 34.2% in [11]; 55.7% in [12]; 19.8% in assay [13]. For the same compound, the growth is 52.9% in assay [14]; 16.5% in [15]; 46.6% in assay [16]; 16.8% in assay [18]; 12.6% in assay [19].
On to `CCN1C(=O)N(CC)C2C1NN=c1s/c(=C\c3cc4ccccc4[nH]3)c(=O)n12` (configuration not stated), for which the growth in assay [1] is 12%; in assay [2], 5.58% (active); in [3] it was 45.1%; in [4], 7.49% (active); in assay [5], 13.2%; in assay [6], -5.91% (active). The growth in assay [7] is 22.2%; in assay [8], 17.4%; in [9] it was 52.2%; in assay [10], 23.1%; in assay [11], 54.5%; in [12], 11.2%. For the same compound, the growth is 18.7% in [13]; 59.6% in assay [14]; 11.7% in assay [15]; 7.63% (active) in assay [16]; 2.17% (active) in [17]; -8.2% (active) in assay [18]. Further, in [19], the growth is 11.1%.
